The values that follow come from PubChem BioAssay (NCI).

Each structure is given as a SMILES string. Compounds without any hit were thinned out: in the full panel of roughly 83,000, 20% have a hit.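 Each cell line was grown in a 96-well plate and treated with one concentration of compound for 48 hours. Values below 10 were considered active.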 A number with no mark means an inactive call. Active and inactive are the calls of the source.

Common to all, as to test: NCI-60 one-dose screen, 48 h (100 = growth as untreated, 0 = no growth, -100 = all killed)
What all share (conditions): 10 µM unless noted

Test [1] has as its system HT29 colon.
Test [2] deals with SNB-75 CNS.
The subject of test [3] is SNB-19 CNS.
Test [4] has as its system U251 CNS.
For test [5], the system named is SK-MEL-5 melanoma.
Test [6] relates to UACC-62 melanoma.
For test [7], the system named is LOX IMVI melanoma.
Test [8] has as its system SK-MEL-28 melanoma.
For test [9], the system named is SK-MEL-2 melanoma.
Test [10] relates to EKVX NSCLC.
Test [11] has as its system SN12C renal.
Test [12] deals with UO-31 renal.
The subject of test [13] is TK-10 renal.
In test [14] the test system is ACHN renal.
In test [15] the test system is CAKI-1 renal.
Test [16] relates to A498 renal.
Test [17] deals with CCRF-CEM leukemia.
Test [18] deals with MOLT-4 leukemia.
Test [19] relates to SR leukemia.

As to `Cc1cc(C)n(C(=O)c2nn(-c3ccc(Cl)cc3)cc2O)n1`, the growth is 97.7% in test [1]; 29.8% in [2]; 26.3% in [3]; 19.4% in test [4]; 79.3% in test [5]; 52.9% in test [6]. Besides, the growth is 41.4% in test [7]; 71.7% in [8]; 88.3% in test [9]; 66.8% in test [10]; 25.6% in [11]; 13.7% in [12]. Besides, the growth in [13] was 35.7%; in test [14], 33.4%; in [15], 77.6%; in [16], 56.2%; in test [17], 13%; in test [18], 9.99% (active). For the same molecule, in test [19], the growth is 3.49% (active).
Take `O=C1CCCN1C1CCN(Cc2cc3ccccc3[nH]c2=O)c2ccccc21` (stereo not given): the growth was 92.9% in test [1]; 79.3% in test [2]; 96.8% in [3]; 96.1% in test [4]; 86.1% in test [5]; 85.5% in test [6]. Further, the growth was 90.4% in [7]; 103% in test [8]; 96.1% in test [9]; 79% in test [10]; 88.3% in [11]; 52.5% in test [12]. For the same molecule, the growth was 93.3% in test [13]; 89.1% in [14]; 79.3% in test [15]; 111% in test [16]; 76.4% in test [17]; 68.7% in test [18]. In test [19], the growth is 73.1%.
Take `CC(=O)c1cc(C(=O)c2ccc3c(c2)Sc2ccccc2N3)c2c(C)cc(C)cn12`: the growth is -15% (active) in test [1]; -2.02% (active) in test [2]; 36.5% in [3]; 14.6% in test [4]; -36.5% (active) in test [5]; 23.1% in test [6]. Moreover, the growth was 16.6% in [7]; 40.4% in test [8]; 26.3% in test [9]; 34.3% in [10]; 20.7% in test [11]; 22.5% in test [12]. For the same molecule, the growth was 34.6% in [13]; 12.2% in test [14]; 9.64% (active) in [15]; -27.3% (active) in [16]; 19.2% in test [18]; 5.45% (active) in test [19].
`Nc1ccccc1-c1ccc([N+](=O)[O-])cc1`: the growth was 78.1% in [1]; 71.9% in test [2]; 67.3% in test [3]; 67.4% in test [4]; 34.8% in test [5]; 24.9% in [6]. For the same molecule, the growth was 54.7% in test [7]; 88.4% in test [8]; 24.3% in [9]; 74.6% in test [10]; 60.3% in test [11]; 43.3% in test [12]. Further, the growth in [13] is 72.7%; in test [14] it was 46.1%; in test [15] it was 30.3%; in [16], 75.9%; in test [18] it was 30.5%; in test [19], 34.8%.
With `CC/C=C\C=C/C(=O)N/C=C/CC1Cc2cccc(O)c2C(=O)O1` (stereo not given), the growth is 44.1% in test [1]; 18.7% in test [2]; 56% in test [3]; 57.7% in test [4]; 13% in test [5]; 61.4% in [6]. For the same molecule, the growth in test [7] is 75%; in test [8] it was 76.9%; in test [9], 95.8%; in test [10], 88.8%; in [11], 101%; in [13], 109%. In addition, the growth in test [14] was 145%; in test [15] it was 69.5%; in [16], 47.9%; in test [18], 47.5%.
With `O=C1OCCCCCCCCCC#Cc2ccccc21`, the growth in test [1] was 70.8%; in test [2], 88.7%; in test [3] it was 98.6%; in test [4], 115%; in test [5], 89%; in test [6], 99.2%. Also, the growth in test [7] is 140%; in test [8], 110%; in [9] it was 109%; in [10], 115%; in [11], 113%; in test [13], 122%. Moreover, the growth in [14] was 145%; in test [15], 97.1%; in test [16], 98.3%; in test [18], 85.7%; in test [19] it was 87.4%.
For the molecule `Cc1cc2c(cc1[N+](=O)[O-])NC(CNC(C)C)CC2` (stereo not given), the growth in test [1] is 88.8%; in [2], 67.7%; in test [3], 87%; in test [4] it was 99.2%; in [5] it was 96.8%; in test [6], 98.7%. For the same molecule, the growth is 91.3% in test [7]; 114% in [8]; 112% in test [9]; 95.2% in test [10]; 105% in test [11]; 90.7% in test [12]. The growth in [13] was 97.1%; in test [14], 99.7%; in test [15], 99.7%; in test [16] it was 102%; in [17] it was 130%; in [18], 69.6%. In test [19], the growth was 119%.
On to `O=C1/C(=C/c2ccc3cccc(Cl)c3n2)SC(=S)N1CCc1ccc(O)cc1`, for which the growth was 107% in test [1]; 50.7% in [2]; 97.5% in [3]; 94% in test [4]; 95.8% in test [5]; 68.4% in test [6]. Moreover, the growth in test [7] is 80.7%; in [8], 108%; in test [9], 101%; in test [10] it was 83.7%; in test [11] it was 87.1%; in [12] it was 39.8%. The growth in [13] was 129%; in [14], 82.6%; in test [15] it was 51%; in test [16] it was 58.6%; in test [17], 6.53% (active); in test [18] it was 48.9%. In addition, the growth in [19] was 79%.
